# Test results published in PubChem BioAssay (NCATS).
# Values joined by “and” are separate entries in the source; they are usually repeats but may differ in a detail not shown here. Equal values may be shown once. Inconclusive results are not listed. Entries that show only a call come without a potency. Active and inactive are the calls of the source. Unless noted, the call rests on the fitted dose curve; in most records, active means well fitted curve in the direction sought with a large enough effect; inconclusive means small, poorly fitted or top-dose-only effect, or another doubt; inactive means no such curve, though single readings can be large; an effect the other way counts as inactive or inconclusive. Positions of bridges follow the written chain, without caps; N, C: chain ends. Non-standard residues stand in square brackets, D forms with d. Residues, ends and D or L forms follow the SMILES beside them. ξ: configuration not given here. *: point of attachment. Octanoyl(6-Me) = CCC(C)CCCCC(=O)*; ξThr(3R) = C[C@@H](O)C(N)C(=O)O; dDab = NCC[C@@H](N)C(=O)O; Dab = NCC[C@H](N)C(=O)O
# What was measured:
# [1] = qHTS to identify inhibitors of the type 1 interferon - major histocompatibility complex class I in skeletal muscle: primary screen against the NCATS Mechanism Interrogation Plate v5.0 (MIPE) Libary (AID 1347411); settings: iHSKM cells + IFN-b, HiBiT-tagged MHC-I luminescence, 24 h; series mostly up to 45.8 µM; further: nearly all actives have a fitted effect of over 65% in size; further: potency means the concentration at half of the fitted maximal effect
# Method in brief: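 HLA-B HiBit myoblasts, dexamethasone-free medium + 4 ng/ml IFN-b, 24 h compound, 11-pt 1:3 from 46 uM final. Readout: Nano-Glo HiBiT lytic luminescence after 10 min lysis, RT.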
# [2] = molecular target: Calcium and integrin-binding protein 1 (Homo sapiens) (UniProt Q99828); assay: Primary qHTS for Identification of Calcium Integrin Binding Protein 1 (CIB1) Competitor (AID 1508620); settings: CIB1-GST / FITC-alphaIIb peptide fluorescence polarization; series mostly up to 57.7 µM;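 further: GST tagged CIB1 binding a fluorescein labelled alphaIIb integrin peptide tracer; top concentration of the series differs between compounds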
# Calcium and integrin-binding protein 1 (Homo sapiens), sequence (Q99828 whole entry, looked up): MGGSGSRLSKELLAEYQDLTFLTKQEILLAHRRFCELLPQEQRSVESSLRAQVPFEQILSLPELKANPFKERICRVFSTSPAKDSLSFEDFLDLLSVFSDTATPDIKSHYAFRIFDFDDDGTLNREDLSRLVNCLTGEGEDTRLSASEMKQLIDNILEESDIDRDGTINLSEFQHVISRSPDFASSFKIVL
# Method in brief: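 Fluorescence polarization competition: CIB1-GST (1 uM final) preincubated with compound 15 min at room temperature, then FITC-labeled alphaIIb peptide (100 nM final) added for another 15 min. Polarization read at Ex 480/Em 540.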
# [3] = Primary qHTS for small molecule stabilizers of the endoplasmic reticulum resident proteome: Secreted ER Calcium Modulated Protein (SERCaMP) assay (AID 1508630); settings: SH-SY5Y GLuc-SERCaMP (Gaussia luciferase released on ER calcium loss) secretion, thapsigargin, luminescence; series mostly up to 38.4 µM
# Method in brief: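 The SH-SY5Y reporter protocol was run at 3 concentrations up to 38.3 uM (primary) or 11 concentrations (follow-up): 16 h compound, 100 nM thapsigargin for 4 h, then extracellular luciferase luminescence.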
# [4] = Primary qHTS for inhibitors of nuclear receptor binding SET domain protein 2 (NSD2) in an isogenic RCH-ACV NSD2 p.E1099K mutant (9B) (AID 1645876); settings: RCH-ACV NSD2 E1099K (9B) viability, CellTiter-Glo, 72 h; series mostly up to 44.9 µM; further: nearly all actives have a fitted effect of over 70% in size; further: potency means the concentration at half of the fitted maximal effect
# [5] = Primary qHTS for inhibitors of nuclear receptor binding SET domain protein 2 (NSD2) in an RCH-ACV wild type WT cells (2C) (AID 1645877); settings: RCH-ACV (leukaemia line) NSD2 WT (2C) viability, CellTiter-Glo, 72 h; series mostly up to 44.9 µM; further: nearly all actives have a fitted effect of over 70% in size; further: potency means the concentration at half of the fitted maximal effect
# [6] = molecular target: Cytochrome P450 2C9 (Homo sapiens) (UniProt P11712); assay: Cytochrome P450 family 2 subfamily C member 9 (CYP2C9) small molecule antagonists: luciferase biochemical (cell-free) qHTS assay (AID 1645842; active means well fitted curve in the direction sought with a large enough effect in the repeat runs; an effect the other way counts as inactive or inconclusive; further: potency means the concentration at half of the fitted maximal effect; nearly all actives have a fitted effect of over 55% in size); settings: P450-Glo CYP2C9 enzyme assay, luciferin luminescence; series mostly up to 57.4 µM
# Cytochrome P450 2C9 (Homo sapiens), sequence (P11712 whole entry, looked up): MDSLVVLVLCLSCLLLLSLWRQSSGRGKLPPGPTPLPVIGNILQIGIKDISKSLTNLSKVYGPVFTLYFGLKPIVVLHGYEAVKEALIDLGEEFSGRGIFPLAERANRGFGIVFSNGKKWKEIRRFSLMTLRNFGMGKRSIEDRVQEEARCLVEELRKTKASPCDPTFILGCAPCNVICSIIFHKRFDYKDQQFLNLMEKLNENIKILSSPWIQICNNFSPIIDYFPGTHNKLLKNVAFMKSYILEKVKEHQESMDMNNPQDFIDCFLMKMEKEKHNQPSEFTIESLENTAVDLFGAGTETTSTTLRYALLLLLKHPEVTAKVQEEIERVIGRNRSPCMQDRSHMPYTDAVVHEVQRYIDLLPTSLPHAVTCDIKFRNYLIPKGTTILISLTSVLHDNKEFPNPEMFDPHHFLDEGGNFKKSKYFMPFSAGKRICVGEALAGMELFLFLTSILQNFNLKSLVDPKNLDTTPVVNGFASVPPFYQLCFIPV
# Method in brief: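 P450-Glo CYP2C9 system: proluciferin substrate with enzyme in mix containing 0.4% BSA, 10 min at room temperature, then NADPH regeneration solution added and incubated 1 h at 37C. Detection reagent stopped reaction; luminescence read after 20 min as RLU.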
# [7] = molecular target: Catechol O-methyltransferase (Homo sapiens) (UniProt P21964); assay: Confirmatory Screen for Target Class Profiling of Small Molecule Inhibitors of Methyltransferases (AID 1745852); settings: MTase-Glo luminescence, SAH detection, recombinant enzyme; measured here: COMT max response; stronger effect = lower value
# Catechol O-methyltransferase (Homo sapiens), sequence (P21964 whole entry, looked up): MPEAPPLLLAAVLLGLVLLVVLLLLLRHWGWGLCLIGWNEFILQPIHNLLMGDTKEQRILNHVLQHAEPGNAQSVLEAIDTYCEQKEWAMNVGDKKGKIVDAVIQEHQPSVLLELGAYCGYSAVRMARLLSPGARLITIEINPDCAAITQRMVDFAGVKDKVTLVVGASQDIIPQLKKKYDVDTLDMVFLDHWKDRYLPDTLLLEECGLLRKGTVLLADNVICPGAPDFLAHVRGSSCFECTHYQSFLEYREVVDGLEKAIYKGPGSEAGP
# [8] = molecular target: Guanidinoacetate N-methyltransferase (Homo sapiens) (UniProt Q14353); assay: as above; settings: MTase-Glo luminescence, SAH detection, recombinant enzyme; activity change, negative = inhibition: at 57.3 µM (top of the series); series mostly up to 57.3 µM
# [9] = molecular target: Cytochrome P450 2D6 (Homo sapiens) (UniProt P10635); assay: Cytochrome P450 family 2 subfamily D member 6 (CYP2D6) small molecule antagonists: luciferase biochemical (cell-free) qHTS assay (AID 1645840; active means well fitted curve in the direction sought with a large enough effect in the repeat runs; an effect the other way counts as inactive or inconclusive; further: potency means the concentration at half of the fitted maximal effect; nearly all actives have a fitted effect of over 55% in size); settings: P450-Glo CYP2D6 enzyme, luciferin luminescence, 1 h; series mostly up to 57.4 µM
# Cytochrome P450 2D6 (Homo sapiens), sequence (P10635 whole entry, looked up): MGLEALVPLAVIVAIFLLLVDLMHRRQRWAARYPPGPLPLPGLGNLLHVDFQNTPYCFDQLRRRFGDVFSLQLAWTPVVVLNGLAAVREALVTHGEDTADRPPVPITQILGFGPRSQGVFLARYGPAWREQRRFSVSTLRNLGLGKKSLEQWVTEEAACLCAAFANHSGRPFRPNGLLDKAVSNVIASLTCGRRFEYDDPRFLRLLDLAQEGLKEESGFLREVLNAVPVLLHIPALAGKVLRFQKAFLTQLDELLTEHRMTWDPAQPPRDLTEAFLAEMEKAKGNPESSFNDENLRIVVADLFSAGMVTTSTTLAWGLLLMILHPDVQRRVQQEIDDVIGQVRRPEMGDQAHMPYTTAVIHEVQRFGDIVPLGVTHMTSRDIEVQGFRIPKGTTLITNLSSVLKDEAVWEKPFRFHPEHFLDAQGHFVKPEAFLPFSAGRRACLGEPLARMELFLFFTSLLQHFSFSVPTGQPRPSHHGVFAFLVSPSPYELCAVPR
# Method in brief: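 P450-Glo CYP2D6 system: proluciferin substrate converted by enzyme to luciferin, read by luminescence proportional to activity. Enzyme-substrate mix with compound 10 min at room temperature, then NADPH regeneration 1 h before detection reagent.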
smiles,measurement,setting,value
C[C@H](CCC(=O)O)[C@H]1CCC2C3C[C@H](O)[C@@H]4C[C@H](O)CC[C@]4(C)C3CC[C@@]21C (some centres not stated),Potency,[1],inactive
same,Potency,[2],inactive
same,outcome,[3],inactive
same,Potency,[4],inactive
same,Potency,[5],inactive
NC(=O)Nc1cc(-c2ccc(CN3CCOCC3)cc2)sc1C(N)=O,Potency,[1],7.39 µM (active)
same,Potency,[2],inactive
same,outcome,[3],inactive
same,Potency,[4],662 nM (active)
same,Potency,[5],0.372 µM (active)
O=C(CN1C(=O)C2(CCCC2)NC[C@H]1c1cc(F)cc(F)c1)Nc1ccc2c(c1)C[C@@]1(C2)C(=O)Nc2ncccc21,Potency,[1],inactive
same,Potency,[2],inactive
same,outcome,[3],inactive
same,Potency,[4],inactive
same,Potency,[5],inactive
C=Cc1c(C)c2cc3nc(cc4[nH]c(cc5nc(cc1[nH]2)C(C)=C5CCC(=O)O)c(CCC(=O)OC)c4C)[C@@]1(C)C3=CC=C(C(=O)OC)[C@H]1C(=O)OC,Potency,[1],inactive
same,Potency,[2],inactive
same,outcome,[3],inactive
same,Potency,[6],26.8 µM (active)
same,Potency,[4],inactive
O=C(O)c1ccc(Nc2ncc3c(n2)-c2ccc(Cl)cc2C(c2c(F)cccc2F)=NC3)cc1,Potency,[1],inactive
same,Potency,[2],inactive
same,outcome,[3],inactive
same,Potency,[6],21.3 µM (active)
same,Potency,[4],258 nM (active) and 742 nM (active)
same,Potency,[5],325 nM (active) and 372 nM (active)
N=c1ccn2c(n1)O[C@H]1[C@@H](O)[C@@H](CO)O[C@H]12,Potency,[1],inactive
same,Potency,[2],inactive
same,outcome,[3],inactive
same,Potency,[4],20.9 nM (active)
CCC(C)CCCCC(=O)N[C@@H](CCN)C(=O)NC(C(=O)N[C@H](CCN)C(=O)N[C@@H]1CCNC(=O)C([C@@H](C)O)NC(=O)[C@@H](CCN)NC(=O)[C@@H](CCN)NC(=O)[C@@H](CC(C)C)NC(=O)[C@H](Cc2ccccc2)NC(=O)[C@H](CCN)NC1=O)[C@@H](C)O (stereo partly drawn) ({Octanoyl(6-Me)}-[Dab][ξThr(3R)][dDab][dDab][Dab]F[dL][dDab][dDab][ξThr(3R)]; lactam 4-C),Potency,[1],inactive
same,Potency,[2],inactive
same,outcome,[3],inactive
same,Potency,[4],inactive
COc1ccc(S(=O)(=O)Nc2cccnc2Nc2ccc(O)cc2)cc1,Potency,[1],inactive
same,Potency,[2],inactive
same,outcome,[3],inactive
same,Potency,[6],8.49 µM (active)
same,Potency,[4],9340 nM (active)
same,Potency,[5],9.34 µM (active)
CC(=O)SCC(Cc1ccccc1)C(=O)NCC(=O)OCc1ccccc1 (configuration not stated),Potency,[1],inactive
same,Potency,[2],inactive
same,outcome,[3],inactive
same,Potency,[4],inactive
same,Potency,[5],inactive
N#Cc1cc(NC(=O)Nc2nnc(-c3ccncc3)s2)ccc1-c1cn[nH]c1,Potency,[1],inactive
same,Potency,[2],inactive
same,outcome,[3],inactive
same,Potency,[4],inactive
same,Potency,[5],inactive
COc1ccc([C@@H]2CNC(=O)C2)cc1OC1CCCC1,Potency,[1],inactive
same,Potency,[2],inactive
same,outcome,[3],inactive
same,Potency,[4],inactive
same,Potency,[5],inactive
CCCCCCCCCCCCc1ccc(S(=O)(=O)Nc2nncs2)cc1,Potency,[1],inactive
same,Potency,[2],inactive
same,outcome,[3],inactive
same,Potency,[4],inactive
CC(=O)OC[C@@H]1O[C@@H](n2ccc(=O)[nH]c2=O)[C@H](OC(C)=O)[C@H]1OC(C)=O,Potency,[1],inactive
same,Potency,[2],inactive
same,outcome,[3],inactive
same,Potency,[4],inactive
same,Potency,[5],inactive
CCOC(=O)[C@@H](N)Cc1ccc(-c2cc(O[C@H](c3ccc(Cl)cc3-n3ccc(C)n3)C(F)(F)F)nc(N)n2)cc1,Potency,[1],9.3 µM (active)
same,outcome,[3],inactive
same,Potency,[6],6.01 µM (active)
same,Potency,[5],23.5 µM (active)
same,activity,[7],-0.461%
same,"activity change, negative = inhibition",[8],0%
Cc1cnc(Nc2ccc(CN3CCOCC3)cc2)nc1Nc1cccc(S(=O)(=O)NC(C)(C)C)c1,Potency,[1],2.94 µM (active)
same,outcome,[3],inactive
same,Potency,[9],9.52 µM (active)
same,Potency,[6],1.34 µM (active)
same,Potency,[4],1.18 µM (active) and 578 nM (active)
same,Potency,[5],1.05 µM (active) and 515 nM (active)
same,activity,[7],-0.0774%
same,"activity change, negative = inhibition",[8],0.454%
COc1ccc(C[C@@H](C)[C@@H](C)Cc2ccc(OC)c(OC)c2)cc1OC,Potency,[1],inactive
same,Potency,[2],inactive
same,Potency,[6],3.01 µM (active)
O=C(Nc1cccc(Nc2ncc(Br)c(NCCc3cnc[nH]3)n2)c1)N1CCCC1,Potency,[1],5.87 µM (active)
same,Potency,[2],inactive
same,outcome,[3],inactive
same,Potency,[4],934 nM (active)
same,Potency,[5],0.59 µM (active)
C[C@H](NC(=O)Cc1cc(F)cc(F)c1)C(=O)N[C@H](C(=O)OC(C)(C)C)c1ccccc1,Potency,[1],inactive
same,Potency,[2],inactive
same,Potency,[4],inactive
same,Potency,[5],inactive
COc1cc(C[C@@H](CO)[C@H](CO)Cc2ccc(O)c(OC)c2)ccc1O,Potency,[1],inactive
same,outcome,[3],inactive
same,Potency,[4],inactive
NC(=O)Nc1sc(-c2ccc(F)cc2)cc1C(N)=O,Potency,[1],1.65 µM (active)
same,Potency,[2],inactive
same,Potency,[4],3320 nM (active)
same,Potency,[5],3.72 µM (active)
CC(C)Oc1ccc(C(=O)N[C@H](CNC(=O)CN(C)C)Cc2ccc(-c3cn4cccc([C@H](C)O)c4n3)cc2)cc1Cl,Potency,[1],inactive
same,Potency,[2],inactive
same,Potency,[9],5.35 µM (active)
same,Potency,[6],10.7 µM (active)
same,Potency,[4],59 nM (active)
CC(Cc1ccc(O)c(O)c1)(NN)C(=O)O (configuration not stated),Potency,[1],inactive
same,Potency,[2],inactive
same,Potency,[5],29.5 µM (active)
C[C@](Cc1c[nH]c2ccccc12)(NC(=O)OC1C2CC3CC(C2)CC1C3)C(=O)NC[C@H](NC(=O)CCC(=O)O)c1ccccc1 (some centres not stated),Potency,[1],inactive
same,Potency,[2],inactive
same,outcome,[3],inactive
same,Potency,[4],inactive
same,Potency,[5],inactive
COC(=O)[C@H](CCCN=C(N)N)NS(=O)(=O)c1ccc(C)cc1,Potency,[1],inactive
same,Potency,[2],inactive
same,Potency,[4],inactive
Cn1cc(C[C@@H](N)C(=O)O)c2ccccc21,"activity change, negative = inhibition",[1],-7.72% [at 8.44 µM] (inactive)
same,Potency,[2],inactive
same,"activity change, negative = viability loss",[4],-2.38% [at 9.23 µM] (inactive)
same,outcome,[5],inactive [at 9.23 µM]
